# Assay results published in publication PMC4336329 (PLoS ONE, 2015).
# Among all 310,000 compounds or so, about 14,000 (4.5%) showed an effect of 50% or more. Effects have a minus sign here. Many of the other results were omitted from the sample, so strong results are more common in it than they were.
# Target: human ether-à-go-go-related gene (hERG) potassium channel (human, UniProt Q12809)
# Test: primary screen, population patch clamp on CHO cells stably expressing hERG; higher = less effect of the substance
# 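Note: peak tail current of the secondary pulse compared with the same well before compound.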
# human ether-à-go-go-related gene (hERG) potassium channel, sequence (Q12809 whole entry, looked up): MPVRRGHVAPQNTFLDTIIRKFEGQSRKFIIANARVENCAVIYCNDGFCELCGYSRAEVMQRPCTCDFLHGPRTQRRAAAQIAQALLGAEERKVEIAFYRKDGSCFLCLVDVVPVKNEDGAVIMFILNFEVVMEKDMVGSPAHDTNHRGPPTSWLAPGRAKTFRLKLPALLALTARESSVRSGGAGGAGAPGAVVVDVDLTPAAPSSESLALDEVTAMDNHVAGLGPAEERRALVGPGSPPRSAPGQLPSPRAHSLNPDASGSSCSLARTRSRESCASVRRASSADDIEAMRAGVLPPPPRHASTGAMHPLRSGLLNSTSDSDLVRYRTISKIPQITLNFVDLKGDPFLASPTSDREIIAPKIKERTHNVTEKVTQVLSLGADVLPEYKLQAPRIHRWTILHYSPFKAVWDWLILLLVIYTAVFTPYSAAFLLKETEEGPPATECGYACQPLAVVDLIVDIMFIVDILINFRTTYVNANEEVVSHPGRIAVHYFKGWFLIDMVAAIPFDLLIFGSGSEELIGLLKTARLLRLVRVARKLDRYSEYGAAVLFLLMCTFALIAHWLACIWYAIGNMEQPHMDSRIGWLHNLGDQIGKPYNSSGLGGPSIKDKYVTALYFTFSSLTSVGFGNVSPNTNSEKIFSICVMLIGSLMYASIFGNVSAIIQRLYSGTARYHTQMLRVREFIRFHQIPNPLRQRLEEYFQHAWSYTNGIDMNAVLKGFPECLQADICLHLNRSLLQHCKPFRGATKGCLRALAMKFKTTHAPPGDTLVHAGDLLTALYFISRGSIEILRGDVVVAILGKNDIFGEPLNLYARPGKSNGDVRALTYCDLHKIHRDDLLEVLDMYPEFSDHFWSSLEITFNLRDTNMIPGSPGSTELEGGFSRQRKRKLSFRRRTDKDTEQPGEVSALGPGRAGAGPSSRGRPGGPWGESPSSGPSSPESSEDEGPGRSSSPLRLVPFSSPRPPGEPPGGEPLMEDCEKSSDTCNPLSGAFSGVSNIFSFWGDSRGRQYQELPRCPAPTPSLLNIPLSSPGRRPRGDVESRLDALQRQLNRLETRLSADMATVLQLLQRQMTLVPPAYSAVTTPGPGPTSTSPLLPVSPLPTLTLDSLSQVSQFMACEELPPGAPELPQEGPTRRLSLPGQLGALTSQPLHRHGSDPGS
row,SMILES,"hERG current change (%, negative = inhibition) at 10uM"
1,O=C(Nc1cccc(-c2ccc(N3CCCCC3)nn2)c1)C(F)(F)F,-8.5%
2,CCOP(=O)(OCC)c1cc(C)c(O)c(C(C)(C)C)c1,-3.41%
3,CN(C)CCN(C(=O)c1ccc2c(c1)CCCC2)c1nc2cc3c(cc2s1)OCCO3.Cl,5.76%
4,CC(Oc1ccc(Br)cc1)C(=O)N(C)CC(=O)Nc1ccc(N2CCOCC2)cc1 (centres unmarked),2.99%
5,CC(=O)N1CCN(c2nnc(-c3ccccc3)c3ccccc23)CC1,3.22%
6,Fc1ccc(SCCc2ccncc2)cc1,-29.9%
7,O=[N+]([O-])/C=C/c1cn(Cc2ccc(Cl)cc2)c2ccccc12,2.65%
8,COc1ccc(CNCCNC(=O)c2nonc2N)cc1OC.Cl,-24.8%
9,NC(=O)c1ccc(NC(=O)CCCc2nc(-c3ccccc3Cl)no2)cc1,18.4%
10,CCN(CC)CCCN(Cc1cc2cc3c(cc2[nH]c1=O)OCO3)C(=S)Nc1ccccc1,-45.9%
11,Cc1nc2c(-c3ccccc3)cnn2c(N2CCOCC2)c1C,11.8%
12,Cc1ccc(SCC(=O)NC(=O)NCCC(C)C)c(C)c1,-1.09%
13,Cc1cc(C)n(-c2ccc(C(F)(F)F)cc2[N+](=O)[O-])n1,1.78%
14,O=C(CC1C(=O)NCCN1CC1CCCCC1)NCc1cc(F)ccc1F (centres unmarked),1.77%
15,CCCCC(O)(CCCC)C(=O)N/N=C(\C)c1ccc(Cl)cc1,-66.9%
16,c1ccc(-c2nnsc2Sc2ccccn2)cc1,3.35%
17,COc1ccc(-c2c[n+](CC(=O)c3ccccc3)c3n2CCCCC3)cc1.[Br-],11.7%
18,O=C(NCc1ccccn1)c1ccc(Cl)c(S(=O)(=O)N2CCCCCC2)c1,-64.5%
19,CC(C)C(NS(=O)(=O)c1ccc2c(c1)oc(=O)n2C)C(=O)N1CCN(C2CCCCC2)CC1 (centres unmarked),2.88%

row,SMILES,"hERG current change (%, negative = inhibition) at 10uM"
1,COc1ccc(-c2nnc(SCCC(=O)O)n2C)cc1OC,-6.37%
2,COc1cc(C(C(=O)NC(C)(C)C)N(Cc2ccccc2)C(=O)c2cnccn2)cc(OC)c1OC (centres unmarked),5.8%
3,Cc1ccc(OCC(=O)N2CCN(C(=O)c3cccnc3)CC2)cc1,-4.29%
4,OCCN(CCO)c1ncnc2c1sc1nc(N3CCOCC3)c3c(c12)CCCC3,-13.3%
5,CCOC(=O)c1[nH]c2ccc(F)cc2c1N=C(C)N(CC)CC,-55.4%
6,O=[N+]([O-])c1ccccc1CSc1nnc2ccccn12,-0.991%
7,CCOCCCNC(=O)c1cc(Sc2ccc(F)cc2)nc2ccccc12,-12.4%
8,CC1(C(=O)NCCCNc2ncc(C(F)(F)F)cc2Cl)C=CCN1C(=O)c1ccccc1 (centres unmarked),-56.4%
9,COc1cc(SC)ccc1C(=O)OCc1nc2ccsc2c(=O)[nH]1,-30.6%
10,Cc1ccc(CN2CCC(c3cc(-c4cccs4)n[nH]3)CC2)cc1,-82.1%
11,CCC(C(=O)NCCN1CCOCC1)n1c2ccccc2c2nc(=O)cc(C)n21 (centres unmarked),23.1%
12,O=C(CSC1=Nc2ccccc2C2=NC(CC(=O)NCc3ccco3)C(=O)N12)NCC1CCCO1 (centres unmarked),7.92%
13,CC(=O)c1ccc(N2CCN(C(=O)C3CCCN(c4ncnc5c4nc4n5CCCCC4)C3)CC2)cc1 (centres unmarked),-75.4%
14,Cc1cc(OC2CCCCC2)nc(NCc2ccccc2)n1,1.82%
15,COc1ccc(-c2cc(C)no2)cc1S(=O)(=O)N1CCCN(Cc2ccc(F)cc2)C1,-16.9%
16,CCOc1nc(NCCc2ccc(OC)c(OC)c2)nc(N2CCN(c3ccc(OC)cc3)CC2)n1,-3.79%
17,COc1ccc(NC(=O)Nc2ccccc2SC)cc1OC,6.08%
18,CCCc1cc(=O)oc2c3c(cc(OCC(=O)NCc4ccncc4)c12)OC(C)(C)CC3,-65%
19,COc1ccc(C(=O)CC(=O)C(=O)Nc2ccc(C)c(C)c2)cc1,-12.2%

row,SMILES,"hERG current change (%, negative = inhibition) at 10uM"
1,CSc1sc(-c2nnc(SCC(=O)Nc3ccc(Cl)cc3)n2C)c2c1C=CCC2,10.5%
2,CC(=O)N1CCN(C(=O)c2ccc3c(c2)OCCO3)CC1,10.9%
3,CCN(c1ccccc1)S(=O)(=O)c1cccc(C(=O)NCC(c2cccs2)N2CCOCC2)c1 (centres unmarked),-18.7%
4,Cc1ccccc1-c1cc(C(=O)NCc2ccco2)n(CC2CC(c3cccnc3)=NO2)n1 (centres unmarked),-15.6%
5,O=C(NCCN1CCOCC1)c1cc(Sc2cccc(Cl)c2)nc2ccccc12,-77.2%
6,O=C(COC(=O)C12CC3CC(CC(O)(C3)C1)C2)NCCc1ccc(Cl)cc1,-10.8%
7,N#Cc1c(Cl)nsc1NCCN1CCOCC1,15.4%
8,COc1ccc(-c2nnc(SCC(=O)N(Cc3ccccc3)C(C)(C)C)o2)cc1OC,-22.9%
9,O=C(O)c1cc2c(s1)-c1ccccc1OC2,9.73%
10,O=c1[nH]c2cc3c(cc2cc1CN(Cc1cccnc1)C(=S)NCc1ccco1)OCO3,-52.5%
11,Cc1cc(C)cc(NC(=O)NCC2CCN(Cc3cc(C)ccc3C)CC2)c1,-51%
12,C[C@@]12CCC=C[C@H]1[C@H](c1ccc(C(F)(F)F)cc1)N(Cc1ccccc1)C2=O,12.2%
13,O=C(CSc1nc(=O)n(CCCN2CCOCC2)c2c1CCC2)Nc1cccc(F)c1,-37.4%
14,CC(C)CCC(O)(c1ccccc1)C(CN1CCOCC1)c1ccccc1.Cl (centres unmarked),-1.36%
15,O=C(NCCN1C(=O)S/C(=C/c2ccccc2)C1=O)C1CCCN1C(=O)c1cccs1 (centres unmarked),-26.9%
16,CCCCC(NC(C)=O)c1nc2ccccc2[nH]1 (centres unmarked),23.1%
17,O=C(CN(Cc1ccccc1)S(=O)(=O)c1ccc(F)cc1)NCc1ccccn1,-10.6%
18,COc1ccc(-c2csc(N(CCCN(C)C)C(=O)c3ccc(Br)cc3)n2)cc1.O=C(O)C(=O)O,-44%
